NPSR antag = neuropeptide S receptor (human) antagonism, cAMP | Q6W5P4 | CHO-NPSR cells, cAMP TR-FRET, antagonist mode | Potency, µM (top dose mostly 38.3 µM), without a hit: at the highest dose activity change, negative = inhibition, most hits filed as inhibitors | actives 1% (n = 220,000) | AID 1461; further: potency means the concentration at half of the fitted maximal effect; on the % scale 0 is the no-effect control and ±100 the full control effect; nearly all actives have a fitted effect of over 50% in size
Target sequence (Q6W5P4 whole entry, looked up): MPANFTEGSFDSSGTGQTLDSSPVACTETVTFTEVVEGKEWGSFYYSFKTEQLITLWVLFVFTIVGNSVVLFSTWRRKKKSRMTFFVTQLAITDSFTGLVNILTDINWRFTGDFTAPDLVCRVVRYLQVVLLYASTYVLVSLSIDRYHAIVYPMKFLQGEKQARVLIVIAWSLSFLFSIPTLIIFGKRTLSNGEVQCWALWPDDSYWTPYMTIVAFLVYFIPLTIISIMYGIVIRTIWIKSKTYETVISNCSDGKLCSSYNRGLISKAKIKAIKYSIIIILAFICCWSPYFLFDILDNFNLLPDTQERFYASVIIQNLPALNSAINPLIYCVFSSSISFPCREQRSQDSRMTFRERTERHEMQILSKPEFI
ClpP mod = qHTS Assay for Activators of ClpP. ATP-dependent Clp protease proteolytic subunit (Bacillus subtilis (strain 168)), P80244. purified B. subtilis ClpP, FRET peptide cleavage, 20 min. Potency, µM (highest dose often 57.5 µM), for the others: at the top dose activity change, negative = active. actives 1.9% (n = 340,000); active means well fitted falling curve with a large enough effect; inconclusive means small, poorly fitted or top-dose-only effect; inactive means no such curve, though single readings can be large or run the other way; further: potency means the concentration at half of the fitted maximal effect; the source files actives as falling curves though it sought activators and does not explain the sign; nearly all actives have a fitted effect of over 65% in size
Target sequence (P80244 whole entry, looked up): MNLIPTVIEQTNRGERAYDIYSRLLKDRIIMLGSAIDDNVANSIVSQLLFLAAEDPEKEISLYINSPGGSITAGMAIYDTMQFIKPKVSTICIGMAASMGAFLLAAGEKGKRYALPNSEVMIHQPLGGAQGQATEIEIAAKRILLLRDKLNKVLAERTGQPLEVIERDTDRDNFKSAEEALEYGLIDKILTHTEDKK
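FRET quenching reversal measured ClpP activation: 10 microg/mL B. subtilis ClpP at pH 8 with the FRET-FV decapeptide, read at 430 nm after 320 nm excitation. The 20-min minus 0-min signal was scaled between DMSO/no-enzyme wells and ADEP (5.8 microM final).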
IL-2 act = IL-2 activation; actives 0.065% (n = 360,000); IL-2 activation reporter assay, cell-based qHTS; stimulated with anti-CD3/CD4/CD28 beads; in transgenic mouse T cells; activation, % (series mostly up to about 46 µM); AID 652025; in the data active means activation above about 50%; inconclusive means mostly about 30% to 49%; further: 0% is about no effect
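Quantitative HTS in unstimulated transgenic mouse T cells, with memory T cells as non-tolerant control and PMA/ionomycin as tolerance-bypass control. Compound pretreatment lasted 60 minutes before 18 h bead stimulation; EGFP/DsRed fluorescence read.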
PKM2 activator = PKM2 (human) enzyme activation; P14618; purified PKM2, Kinase-Glo ATP luminescence, activation; response scale: 0% is enzyme alone, no compound; Potency, µM (titrated, usually from 57.5 µM), inactives show at the top dose activation, most hits filed as activators; actives 0.34% (n = 260,000); further: potency means the concentration at half of the fitted maximal effect; on the % scale 0 is the no-effect control and ±100 the full control effect; nearly all actives have a fitted effect of over 55% in size
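hPK-M2, >95% pure; 0.1 mM ADP / 0.5 mM PEP final; imidazole pH7.2 buffer w/ 7 mM MgCl2, 50 mM KCl; 1 h RT; Kinase-Glo lum. Intermediate enzyme activity for dual inhibitor/activator qHTS.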
* hit, by the source's call; ? = inconclusive; · = no result given; ! = not confirmed by another sample; [ ] = another dose, or the depositor's remark. The list is not random: actives were taken first. Their share in the collection is about 2%. Unless noted, the call rests on the fitted dose curve; in most records, active means well fitted curve in the direction sought with a large enough effect; inconclusive means small, poorly fitted or top-dose-only effect, or another doubt; inactive means no such curve, though single readings can be large; an effect the other way counts as inactive or inconclusive.

SMILES	NPSR antag	ClpP mod	IL-2 act	PKM2 activator
COc1ccc(CNC(=O)c2cc3cc4ccc(C)cc4nc3o2)cc1	·	-13.5%	·	·
COC(=O)c1cc2c(ccn2-c2ccc(F)cc2)n1Cc1ccc(OC(C)=O)cc1	-31.5%	28.2µM*	1.1	-0.1%
Cc1cc(N/N=C/c2ccc(N(C)C)cc2)nc(NCc2ccccc2)n1	10µM*	3.8%	-0.3	1.0%
Cc1cc(C)nc(NC(=NCCc2c[nH]c3ccccc23)NC(=O)Nc2ccc(Cl)cc2)n1	12.6µM*	-3.1%	0.0	1.8%
CCn1c(SCC(=O)N2CCC(C)CC2)nnc1-c1ccc(S(=O)(=O)N2CCN(C)CC2)cc1	-6.6%[46.1 µM]	31.6µM*	-1.2	1.9%
Cc1nn(C2CC(O)C(O)C(CO)O2)c(=O)[nH]c1=O (stereo not drawn)	·	28.2µM*	-0.2	·
Cc1ccsc1C1NC(=O)c2ccccc2N1 (stereo not drawn)	-5.2%[46.1 µM]	15.8µM*	1.3	-0.8%
CCOc1ccc(NC(=O)c2sc3nc(N4CCOCC4)c4c(c3c2N)CC(C)(C)OC4)cc1	·	3.9%	0.2	·
Clc1ccc(C2=CC(c3ccco3)n3ncnc3N2)cc1 (stereo not drawn)	-14.8%[46.1 µM]	31.6µM*	-0.5	1.6%
Cc1ccc(-c2ccc(CCC(=O)O)o2)cc1	-9.0%[46.1 µM]	15.8µM*	-1.7	20.3%
Cc1ccccc1OCCn1cc(C(=S)N2CCN(C)CC2)c2ccccc21	-46.0%	-1.4%	-0.7	·
O=[N+]([O-])c1ccc2nc(-c3ccncc3)[nH]c2c1	7.9%	1.1%	-0.1	-12.2%
CC(C)(C)C(=O)Nc1nnc(SCC(=O)Nc2nccs2)s1	·	20µM*	0.3	-8.8%
Cc1c(NC(=O)C23CC4CC(CC(Br)(C4)C2)C3)c(=O)n(-c2ccccc2)n1C	·	-1.1%	2.8	0.7%
COc1ccc(NS(=O)(=O)c2cc(NC(=O)C3CCCO3)ccc2N2CCCCC2)cc1 (stereo not drawn)	10µM*	·	-1.1	-1.9%
COc1ccc(-c2nnc(SCC(=O)NCc3ccc(C)cc3)nc2-c2ccc(OC)c(OC)c2)cc1OC	·	-24.6%	·	·
COc1ccc(CCNC2CC(C)N(C)CC2C)cc1OC (stereo not drawn)	3.6%[46.1 µM]	-0.1%	-2.4	6.5%
O=C(Cc1ccccc1[N+](=O)[O-])NCc1ccc2c(c1)OCO2	8.0%	31.6µM*	-2.6	-6.8%
COc1ccc(-c2ccc([C@H]3[C@H]4C=CC[C@@H](C)[C@@H]4C(=O)N3Cc3ccccc3)c(F)c2)cc1C	-51.5%	25.1µM*	1.2	-1.6%
Cn1c(C(=O)NCc2ccccc2)cc2oc3ccccc3c21	-26.4%[46.1 µM]	25.1µM*	-3.4	8.7%
Cc1cc(C)c(S(=O)(=O)c2ccccc2)c(N2CCOCC2)n1	5.3%	·	-0.3	-0.4%
COc1ccc(OCc2cc(=O)[nH]c3ccccc23)cc1	·	15.8µM*	-0.7	-1.9%
COc1ccc2oc(C(=O)OCC(=O)NC3CCCC3)c(C)c2c1	·	3.9%	-1.2	3.4%
CCOc1ccc(NC(=O)N2CCCC2C(=O)NCc2ccco2)cc1 (stereo not drawn)	·	·	0.2	1.0%
c1ccc(-c2cc(-c3nnco3)c3ccccc3n2)nc1	-26.3%	·	-2.5	·
SMILES	NPSR antag	ClpP mod	IL-2 act	PKM2 activator
COc1ccccc1CCC(=O)OCC(=O)Nc1cc(S(=O)(=O)N2CCOCC2)ccc1C	·	·	-1.9	·
Cc1nn(CCCC(=O)Nc2cc(Oc3ccccc3)cc([N+](=O)[O-])c2)c(C)c1[N+](=O)[O-]	-19.7%[46.1 µM]	25.1µM*	-1.0	-0.4%
CCCCc1n[nH]c2c1/C(=N/O)CC(c1ccccc1)C2 (stereo not drawn)	-29.4%[46.1 µM]	17.8µM*	1.0	-13.7%
CCOC(=O)N1CCN(C(=O)CCN2C(=O)/C(=C\c3ccc(OC)c(OC)c3)SC2=S)CC1	·	2.5%	93.4*	·
O=C(Cn1c(=O)nc(-c2ccccc2F)c2cc(Cl)ccc21)N1CCN(c2ccccc2F)CC1	·	-27.4%	·	·
Cc1ccc(-c2cc(C)nc3ncnn23)cc1	2.2%[46.1 µM]	4.7%	-3.3	3.1%
CCn1cc(C2C(C(=O)Nc3cc(C)ccn3)=C(C)NC3=C2C(=O)CC(C)(C)C3)c(C)n1 (stereo not drawn)	12.8%	10µM*	-1.3	0.0%
CCCCCCc1cc2cc(S(=O)(=O)c3ccc(F)cc3)c(=O)oc2cc1O	11.2%	28.2µM*	0.3	8.3%
CCN1CCN(C(c2cccs2)C(C)NC(=S)Nc2cccc(C)c2C)CC1 (stereo not drawn)	2.1%	·	-1.4	-0.1%
C=CCOc1c(CNc2cccc(C(=O)O)c2)cccc1OCC	-11.1%[46.1 µM]	31.6µM*	1.6	-11.1%
CS(=O)(=O)c1nc(-c2ccccc2)cc(C(F)(F)F)n1	10µM*	-4.6%	-0.8	23.2%
COc1ccc(/C=N/NC(=O)C(=O)/C=C2\NC3(CCCC3)Cc3ccccc32)cc1	-38.6%	6.9%	-1.6	0.4%
CC(C(=O)NCc1ccccc1)N1C(=O)C2CC=C(Cl)CC2C1=O (stereo not drawn)	-16.3%[46.1 µM]	28.2µM*	-1.0	3.3%
O=C(C1COc2ccccc2O1)N1CCCCC1 (stereo not drawn)	·	-0.5%	1.8	·
O=C(NCCc1ccccc1)c1c(O)c2ccccc2[nH]c1=O	·	·	-2.1	?
CCOC(=O)c1sc2nc(N3CCOCC3)c3c(c2c1N)CC(C)(C)N(C)C3	-10.0%[46.1 µM]	7.08µM*	-0.3	-2.0%
CCOC(=O)c1c(N)n(CCOC(=O)c2cccs2)c2nc3ccccc3nc12	?	7.94µM*	5.6	5.8%
COCCNC(=O)C1(C)CCCN(C(=O)c2cccc3ccccc23)C1 (stereo not drawn)	·	-2.0%	-0.5	·
COc1ccc(C(=O)N2CCN(c3ccc(N4CCOCC4)nn3)CC2)cc1OC	·	25.1µM*	-0.8	·
COCCSc1ccccc1C(=O)Nc1cc(C)on1	-7.1%[46.1 µM]	0.3%	-4.0	31.6µM*
O=C1C(N2CCOCC2)=Cc2cccc3cccc1c23	·	-2.1%	1.7	·
Cc1cc(N2CCC(C)CC2)n2ncc(-c3ccccc3)c2n1	-21.9%[46.1 µM]	31.6µM*	0.5	-1.2%
O=C(O)c1cccc(Cn2c(Cl)c(/C=N/NC(=O)c3ccccc3)sc2=O)c1	-10.9%[46.1 µM]	-9.0%	0.1	1.9%
CCC1(C)Cc2c(sc3nn[nH]c(=O)c23)CO1 (stereo not drawn)	-8.0%[46.1 µM]	-1.5%	1.7	-8.9%
CC(C)CN(Cc1c(O)ccc2c3c(c(=O)oc12)CCC3)CC(C)C	-4.7%[46.1 µM]	12.6µM*	-3.2	-8.6%
SMILES	NPSR antag	ClpP mod	IL-2 act	PKM2 activator
Cc1nc2nc(NC(=O)c3ccccc3F)[nH]n2c(=O)c1Cl	·	-0.6%	·	·
COc1cccc(Oc2ccc(N)cn2)c1	6.1%[46.1 µM]	25.1µM*	-0.3	-8.0%
COc1ccc2c(n1)Sc1nc3ccccc3nc1N2	13.3%	·	259.7*	-5.5%
C=C(C)CN(CC)c1nc(N)c2c(N)nc3c(c2c1C#N)CC(=O)N3C12CC3CC(CC(C3)C1)C2	5.01µM*	16.4%	0.5	-2.4%
Cc1ccc(-n2c(CCC(=O)O)ccc2-c2cccs2)cc1C	-5.0%[46.1 µM]	11.2µM*!	1.0	?
O=[N+]([O-])c1ccc(O)c(/C=N/Nc2ccc(Cl)nn2)c1	-16.3%[46.1 µM]	-1.8%	-0.5	-7.6%
Clc1ccccc1Cn1nnc2c(Nc3ccccc3)ncnc21	-21.2%[46.1 µM]	-11.6%	3.6	18.2%

Assay outcomes as filed in PubChem.
